# Tests used:
# Assay in all cases: PBM binding z-score (relative to random genomic background probes); higher = stronger binding; sequences stand for … in GC…GCGATTGACAGCGTAGAATGAAGG
# [1] = tested on: PPARg:RXRa DBDmut IVT, anti-RXR (DBD mutation: RXRa K156A/R161A, NR concentration 270 nM, RXRa partner concentration 90 nM)
# How it was run: (§1)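 Custom Agilent 4×180K protein-binding microarrays carried double-stranded probes. Their 34-nt variable regions held direct-repeat seeds, single-nucleotide variants, half-site ablations and random human genomic background sequences. Arrays were incubated 1 h with ligand-free nuclear receptor dimers in PBS pH 7.4, 2% milk, 0.02% Triton X-100, 1 mM DTT, 0.2 mg/mL BSA and 0.4 mg/ml salmon testes DNA. Antibodies against each partner (one per run) detected binding, and scanned fluorescence was regression-normalized. Binding z-scores use random background probes as reference.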
# [2] = tested on: PPARg:RXRa IVT, anti-PPARg (NR concentration 270 nM, RXRa partner concentration 90 nM)
# How it was run: as §1
# [3] = tested on: PPARg DBDmut:RXRa IVT, anti-PPARg (DBD mutation: PPARg1 K132A/R137A, NR concentration 270 nM, RXRa partner concentration 90 nM)
# How it was run: as §1
# [4] = tested on: PPARg DBDmut IVT, anti-PPARg (DBD mutation: PPARg1 K132A/R137A, NR concentration 270 nM)
# How it was run: as §1
# [5] = tested on: PPARg homodimer (NR concentration 180 nM)
# How it was run: as §1
# [6] = tested on: PXR:RXRa (NR concentration 270 nM, RXRa partner concentration 90 nM)
# How it was run: as §1
# [7] = tested on: PXR homodimer (NR concentration 270 nM)
# How it was run: as §1
# [8] = tested on: RARa:RXR (NR concentration 270 nM, RXRa partner concentration 90 nM)
# How it was run: as §1
# [9] = tested on: RARa homodimer (NR concentration 270 nM)
# How it was run: as §1
# [10] = tested on: RARb:RXRa (NR concentration 270 nM, RXRa partner concentration 90 nM)
# How it was run: as §1
Sequence,PBM binding z-score [1],PBM binding z-score [2],PBM binding z-score [3],PBM binding z-score [4],PBM binding z-score [5],PBM binding z-score [6],PBM binding z-score [7],PBM binding z-score [8],PBM binding z-score [9],PBM binding z-score [10]
TTACCAAGGTGAGCTAAGGTCGTTGATCCAACTC,1.04,1.93,-0.698,-0.173,0.0568,4.6,0.308,2.41,-1.25,1.91
TCTTGTCGATCAACAGGAGGTTAAGAAAGATCGA,0.771,0.105,-0.14,-0.175,-0.727,0.727,-0.0541,0.726,0.067,0.397
CCGACTGGGGCACAAGGTTACCATAAGCCAGCCC,3.82,4.45,-0.334,-0.282,1.62,0.226,-0.93,0.828,-0.242,1.46
CCATACGGGTCACTGACAGGTTATAGCATTTGGA,2.31,3.21,0.442,0.0659,2.58,3.55,0.194,4.58,1.68,3.81
ATCTCTAGGTAAACATAGTTCAGTGAATGCAAAT,2.31,2.59,0.983,1.45,1.28,1.35,0.955,0.73,1.3,1.01
TCATATAGGTAAAGGCGAAAGTCGAACGATATGA,3.49,2.3,1.22,0.996,0.221,-0.107,0.0413,0.124,0.504,0.399
ATCGAAAGGTCGAGGTGAATATAGAGAAAGGGAA,0.454,2.9,1.3,0.685,1.72,2.6,0.39,3.39,1.13,4.2
GATACAGGGTCAGCAAGAGGCCAGAGTATGGAAA,0.915,2.6,-0.173,-0.37,1.98,3.23,0.0143,4.07,0.301,4.18
CCGACTGTGGCAAAGGTTACCATACTCAGTACGA,2.07,3.83,0.000701,-0.266,1.71,1.84,0.27,2.56,0.0109,1.9
TAGCCTAGGTCATTGGGCCGGTATAGTACGCATC,1.71,3.19,0.219,-0.308,0.812,1.39,-0.428,1.95,-0.0602,3.48
CAGACTGGGGCAGAAAGGTTACCATACCATCCGG,2.77,3.01,-0.514,-0.142,2.11,1.39,-0.052,2.24,0.536,2.04
CCTTCTGGGCCATCAGGTCATTGATATCAACGTT,4.77,5.03,0.4,0.236,1.37,1.64,0.618,2.31,0.159,2.28

# — the supplement of paper PMC6555819
